# FAS TE block = blocks the thioesterase domain of human fatty acid synthase; recombinant FAS-TE, OMFH fluorogenic substrate, fluorescence endpoint; inhibition, % at 15 µM; hit rate 0.67% among 360,000; P49327;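 active = compounds whose normalised, plate-corrected inhibition of enzyme fluorescence in the single-dose primary screen is 50% or more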;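 note: 0% = DMSO with enzyme and 100% = substrate without enzyme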
# ADAM10 inh = ADAM10 inhibition, QFRET primary screen. inhibition, % at 7 µM. O14672. recombinant ADAM10, EDANS/DABCYL FRET peptide cleavage, 3 h. AID 720582. hit rate 0.62% among 370,000;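 active = inhibition above a per-campaign cutoff equal to the mean of compounds falling between control-based bounds plus 3 SD, cut at about 20% in these data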;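 note: 0% = DMSO wells while the 100% control is not disclosed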
# KLK7 zymogen act = activators of human kallikrein-7 zymogen | activation, % at 7 µM | hit rate 0.9% among 370,000 | purified proKLK7, EDANS-DABCYL substrate fluorescence; 100% is mature enzyme control, 0% vehicle | AID 652039 | P49862;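 active = activation above the mean of all tested compounds plus 3 SD, computed per campaign excluding outliers beyond control limits, cut at about 13% in these data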
# Target sequence (P49862 whole entry, looked up): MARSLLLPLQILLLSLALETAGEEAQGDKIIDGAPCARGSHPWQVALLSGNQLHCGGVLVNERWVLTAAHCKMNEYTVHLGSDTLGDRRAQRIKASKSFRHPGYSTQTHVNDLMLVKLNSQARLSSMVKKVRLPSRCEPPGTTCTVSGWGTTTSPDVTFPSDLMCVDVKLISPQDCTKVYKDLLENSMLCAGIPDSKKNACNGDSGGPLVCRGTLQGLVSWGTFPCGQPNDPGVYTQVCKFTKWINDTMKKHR
# GRIN3A LBD mod = NR3A (human) ligand-binding domain modulation | NR3A LBD differential scanning fluorimetry, Tm shift; 0% = protein alone, 100% = glycine-bound protein | hit rate 2.5% among 340,000 | Tm shift relative to glycine control, % at 25 µM;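 active = melting temperature shift of at least 10% of the positive control shift, at one fixed dose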
# ADAM17 inh = ADAM17 inhibition, QFRET primary screen; P78536; hit rate 0.83% among 370,000; AID 720648; recombinant ADAM17, EDANS/DABCYL FRET peptide cleavage; inhibition, % at 6.95 µM;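 active = inhibition above the mean of compounds lying between control limits plus 3 SD, set per campaign, cut at about 8.5% in these data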;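 note: 0% = DMSO-only wells as the low control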
# KLK7 act conf = confirmation of human kallikrein-7 zymogen activators; shares compounds with KLK7 zymogen act; purified proKLK7, EDANS-DABCYL substrate fluorescence; scaled: vehicle 0, mature enzyme 100; activation, % at 7 µM; hit rate 68% among 3,200;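 active = activation, as change over the incubation, above the mean of all tested compounds plus 3 SD, cut at about 13% in these data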
# EDANS-DABCYL int = fluorescence interference counter-screen for KLK7 activators. EDANS-DABCYL substrate fluorescence interference, no enzyme, 4 h; solvent 0%, active enzyme control 100%. hit rate 80% among 3,200. activation, % at 7 µM. AID 686952. shares compounds with KLK7 zymogen act;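 active = activation above the all-compound mean plus 3 SD, ignoring values outside control-based bounds, cut at about 4.8% in these data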;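 note: value is the 4 h activation minus the activation read at time zero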
# EDANS interf = counter-screen for kallikrein-7 activators: EDANS-DABCYL interference, dose response; EDANS-DABCYL peptide fluorescence interference, no enzyme; shares compounds with KLK7 zymogen act; AID 720493; hit rate 20% among 250; EC50, µM;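 active = compounds that raise the fluorescence signal in this interference counterscreen, with EC50 at or below 10 µM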;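 note: intact quenched peptide substrate alone read at 355 nm excitation and 520 nm emission; signal is fluorescence gain from T0 to T4 after four hours at room temperature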
# Numbers without * were called inactive; i = inactive; x = not tested or not shown. A selection: hits, their analogues and other compounds. The true share with any hit is near 4.6%.
SMILES,FAS TE block,ADAM10 inh,KLK7 zymogen act,GRIN3A LBD mod,ADAM17 inh,KLK7 act conf,EDANS-DABCYL int,others
CCOC(=O)c1c(SCC(=O)Nc2nccs2)nc(C)c(C)c1C,3.3,-48.7,79.0*,3.7,-22.3,60.7*,57.9*,
COc1ccc(-c2cn3cccnc3n2)cc1F,-8.5,i,64.3*,0.1,i,77.7*,82.5*,
CCOC(=O)[C@H]1[C@H]2COc3ccc(Cl)cc3[C@@H]2N2C(=O)CN(Cc3ccccc3)C(=O)[C@@]12C,13.9,1.7,-0.9,-0.6,1.0,x,x,
CCN1CCN(C(=O)c2cc(-c3ccco3)nc3ccccc23)CC1,-3.7,i,84.2*,0.1,i,71.6*,72.4*,
C=CC[n+]1c(-c2ccc(Cl)cc2Cl)csc1Nc1c(C)n(C)n(-c2ccccc2)c1=O,2.3,1.8,1.1,-4.4,-1.4,x,x,
CCOc1ccc(-c2cc(C(=O)OC)c3n(c2=O)CCC3)cc1,x,-309.8,2.4,x,-90.0,x,x,
O=C(c1cc(Cl)cc(Cl)c1)N1CCC(Oc2cccnc2)CC1,x,-3.6,0.0,x,0.3,x,x,
COc1ccc(/C=C2/C(=O)N(c3ccccc3)N=C2C)cc1OC,-5.9,14.3,0.4,0.8,2.4,x,x,
Nc1cccc2c1C(=O)N(CCOc1ccccc1F)C2=O,-0.7,-333.2,47.0*,-0.7,-102.0,72.3*,78.1*,
CCOC(=O)N1CCN(C(=O)COc2ccc3c(c2)C(=O)CC2(CCN(C(C)=O)CC2)O3)CC1,-5.0,i,25.5*,-0.8,-477.8,70.7*,74.8*,
Fc1ccc(NC2CCC23CCC(c2ccccc2)CC3)cc1C(F)(F)F (stereo not given),x,0.7,x,x,-0.5,x,x,
CCCCCCCCN1C(=O)[C@@H](CC(=O)N2CCN(C(=O)OCC)CC2)C[C@@]2(C(=O)OC)C1=C[C@H](C(C)(C)C)O[C@@H]2C,x,-2.4,0.3,x,-0.8,x,x,
CC(C)OC(=O)CC(=O)CSc1nc2c(c(-c3cccs3)c1C#N)CCC2,39.0,-16.1,14.8*,2.4,-6.0,10.7,12.0*,
C=CCN1[C@@H](CC(C)C)COc2cccc(N3CCSCC3)c2S1(=O)=O,x,4.4,-0.1,x,0.0,x,x,
O=C(NCCc1ccc(F)cc1)Nc1ccc([N+](=O)[O-])cc1,17.1,6.2,0.2,4.7,3.0,x,x,
COc1c2ccoc2nc2c(OC)c(O)ccc12,-9.4,-45.4,2.0,-1.8,-11.1,x,x,
O=[N+]([O-])c1ccc2nc(-c3ccncc3)[nH]c2c1,8.3,3.0,-0.1,1.2,-1.4,x,x,
O=C(c1ccc2c(c1)C(=O)NC2=O)c1ccc2c(c1)C(=O)NC2=O,x,-14.2,0.4,x,-2.0,x,x,
Cc1ccc(N=Nc2c(N)n[nH]c2N)cc1,-5.3,2.9,0.7,-2.0,2.4,x,x,
Cc1cccnc1NC(=O)c1ccc([N+](=O)[O-])o1,-10.5,-269.8,17.4*,6.6,-84.6,19.1*,20.8*,
COC(=O)c1ccc(N2C(c3cc(OC)cc(OC)c3)=Cc3ccc(-c4cccnc4)cc3C2CC(=O)C2CC2)cc1 (stereo not given),27.9,i,61.7*,x,-233.5,28.5*,-9.7,EDANS interf=>69.5
O=C(COc1ccc2oc(-c3ccco3)cc(=O)c2c1)N1CCCCC1,-1.5,i,60.7*,0.8,i,59.5*,59.5*,
CCCCN(C)CCn1c(=S)[nH]c2ccc(N3CCOCC3)cc2c1=O,-5.4,i,67.6*,-3.1,-152.9,-7.6,-7.7,
CCCN1CCN(CCCNC(=O)c2cc3c(=O)[nH]c4ccc(C)cc4c3s2)CC1,-3.8,i,21.4*,-3.4,-205.3,-16.5,-14.3,
O=C(OCC#CCSc1nnc(-c2ccc(F)cc2)o1)c1ccc(F)cc1,x,13.5,x,x,8.1,x,x,
CC(C)OC(=O)CC(=O)CSc1nc2c(cc1C#N)CCCC2,-3.1,-103.5,20.4*,-4.1,-23.1,71.2*,76.8*,
CCOC(=O)N1CCN(C(=O)c2ccc3nc4ccsc4c(=O)n3c2)CC1,-2.0,i,14.5*,-1.8,-224.5,24.8*,20.4*,EDANS interf=>69.5
CN1CCN(S(=O)(=O)c2ccc3c4c(cccc24)C(=O)N3)CC1,-4.1,i,66.3*,1.6,-237.9,40.9*,49.0*,

# Bioassay records from PubChem.
